# Measurements: PubChem BioAssay (Tox21)
# Inconclusive results are not listed. Entries that show only a call come without a potency. The source made the active and inactive calls. Unless noted, the call rests on the fitted dose curve; in most records, active means well fitted curve in the direction sought with a large enough effect in the repeat runs; inconclusive means weak or mixed curves; inactive means no such curve, though single readings can be large; an effect the other way counts as inactive or inconclusive.
# Target: Thyrotropin-releasing hormone receptor (Homo sapiens) (UniProt P34981)
# Experiment: qHTS assay to identify small molecule agonists of the thyrotropin-releasing hormone receptor (TRHR) signaling pathway (AID 1346891; calls by dose curve;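 further: HEK293 cells expressing TRHR with calcium dye readout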)
# Conditions: TRHR-HEK293 calcium fluorescence, agonist mode; series mostly up to 57.6 µM
# Outline: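 HEK293/TRHR cells, 1500 per well, 18 h 37 °C; Ca dye 2 h 37 °C; pin-tool compound addition (agonist mode); kinetic fluorescence 3 min, 1 s reads; 15 concentrations, triplicate.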
# Sequence of Thyrotropin-releasing hormone receptor (Homo sapiens) (P34981 whole entry, looked up): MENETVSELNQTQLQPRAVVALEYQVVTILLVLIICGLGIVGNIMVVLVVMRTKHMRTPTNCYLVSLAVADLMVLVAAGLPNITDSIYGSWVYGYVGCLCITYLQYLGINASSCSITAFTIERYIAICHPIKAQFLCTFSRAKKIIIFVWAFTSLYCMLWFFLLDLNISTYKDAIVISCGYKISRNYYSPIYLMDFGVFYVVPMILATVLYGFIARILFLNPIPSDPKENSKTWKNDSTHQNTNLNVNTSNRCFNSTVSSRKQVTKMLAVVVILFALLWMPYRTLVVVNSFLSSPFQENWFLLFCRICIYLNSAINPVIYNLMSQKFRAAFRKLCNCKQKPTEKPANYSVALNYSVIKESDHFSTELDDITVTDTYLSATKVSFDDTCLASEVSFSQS
row,Structure (SMILES),Potency
1,C(=C\c1ccccc1)/c1ccccc1,inactive
2,CC(CCC(=O)O)C(=O)O (configuration not stated),inactive
3,O=C(CCCN1CC=C(n2c(=O)[nH]c3ccccc32)CC1)c1ccc(F)cc1,inactive
4,CCOC(C)=O,inactive
5,CCCCC(CC)CN (configuration not stated),inactive
6,O=C(Nc1cccc2c(=O)cc(-c3nn[nH]n3)oc12)c1ccc(OCCCCc2ccccc2)cc1,inactive
7,CCCCCCCCN,inactive
8,CC(O)c1ccccc1 (configuration not stated),inactive
9,COC(=O)CS,inactive
10,CCC1NC(=O)c2cc(S(N)(=O)=O)c(Cl)cc2N1 (configuration not stated),inactive
11,CCCCCCCCCCC(=O)O,inactive
12,CCC(C)(C)OC,inactive
13,C1COC1,inactive
14,O=C1CCCCCCCCCCOCCCCO1,inactive
15,C=C/C(C)=C/C/C=C(\C)CCC=C(C)C,inactive
16,O=C(O)C[C@H](NC(=O)OCc1ccccc1)C(=O)O,inactive
17,CC(=O)Oc1ccc([N+](=O)[O-])cc1CCl,inactive
18,CC(C)C(O)(c1ccc(OC(F)(F)F)cc1)c1cncnc1 (configuration not stated),inactive
19,O=c1[nH]ncc2ccccc12,inactive
20,C=Cc1ccc(S(=O)(=O)O)cc1,inactive
21,CC1CC(OC(=O)C(O)c2ccccc2)CC(C)(C)N1C (configuration not stated),inactive
22,CC(C)=CCC1C(=O)N(c2ccccc2)N(c2ccccc2)C1=O,inactive
23,C=C(C)C(=O)OCCCCCCCCCCCCC,inactive
24,Cc1cc(C)cc(N)c1,inactive
25,NC(=O)c1ccncc1,inactive
26,CCOC(=O)/C=C/C(=O)OCC,inactive
27,O=C(O)c1ccc(OCCCOc2ccc(C(=O)O)cc2)cc1,inactive
28,CC(=O)N/N=C/c1ccc([N+](=O)[O-])o1,inactive

# System: not listed separately
# Experiment: Human pregnane X receptor (PXR) small molecule agonists, qHTS cell viability counter screen (AID 1346977); further: nearly all actives have a fitted effect of over 50% in size; further: potency means the concentration at half of the fitted maximal effect
# Conditions: PXR-Luc HepG2 viability, CellTiter-Fluor, 24 h; series mostly up to 92.4 µM
# Outline: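 Fluorescence read-out (CellTiter-Fluor) of viability in PXR-Luc HepG2 cells, multiplexed with the luciferase agonist read. Compounds in DMSO added after 5hr plating; 24hr total exposure at 37C, 5% CO2.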
row,Structure (SMILES),Potency
1,C(=C\c1ccccc1)/c1ccccc1,inactive
2,CCOC(C)=O,inactive
3,O=C(Nc1cccc2c(=O)cc(-c3nn[nH]n3)oc12)c1ccc(OCCCCc2ccccc2)cc1,inactive
4,CC(O)c1ccccc1 (configuration not stated),inactive
5,O=C(Cn1ccnc1[N+](=O)[O-])NCCO,inactive
6,Cc1ccccc1S,inactive
7,O=C1c2ccccc2C(=O)C1c1nc2ccccc2c(Br)c1O,inactive
8,COC(=O)CS,inactive
9,CC1(C)O[C@@H]2C[C@H]3[C@@H]4C[C@H](F)C5=CC(=O)C=C[C@]5(C)[C@H]4[C@@H](O)C[C@]3(C)[C@]2(C(=O)CO)O1,inactive
10,CCC1NC(=O)c2cc(S(N)(=O)=O)c(Cl)cc2N1 (configuration not stated),inactive
11,CCCCCCCCCCC(=O)O,inactive
12,CCC(C)(C)OC,inactive
13,C1COC1,inactive
14,O=C1CCCCCCCCCCOCCCCO1,inactive
15,COc1ccccc1N1CCN(CCCCNC(=O)c2ccc(-c3ccc(C(C)=O)cc3)cc2)CC1,inactive
16,C=C/C(C)=C/C/C=C(\C)CCC=C(C)C,inactive

row,Structure (SMILES),Potency
1,O=C1c2ccccc2C(=O)c2c(O)c(O)cc(O)c21,54.5 µM (active)
2,O=C(O)C[C@H](NC(=O)OCc1ccccc1)C(=O)O,inactive
3,CCCCCC#CC(=O)OC,inactive
4,O=c1[nH]ncc2ccccc12,inactive
5,C=Cc1ccc(S(=O)(=O)O)cc1,inactive
6,CC1CC(OC(=O)C(O)c2ccccc2)CC(C)(C)N1C (configuration not stated),inactive
7,CC(C)=CCC1C(=O)N(c2ccccc2)N(c2ccccc2)C1=O,inactive
8,CCOC(=O)OC(C)OC(=O)[C@@H]1N2C(=O)[C@@H](NC(=O)[C@H](N)c3ccccc3)[C@H]2SC1(C)C (some centres not stated),inactive
9,OCCOCC#CCOCCO,inactive
10,C=C(C)C(=O)OCCCCCCCCCCCCC,inactive
11,Cc1cc(C)cc(N)c1,inactive
12,C[C@@H]1CN(CCCn2c3ccccc3c3ccccc32)C[C@H](C)N1,29.8 µM (active)
13,NC(=O)c1ccncc1,inactive
14,CCOC(=O)/C=C/C(=O)OCC,inactive
15,O=C(O)c1ccc(OCCCOc2ccc(C(=O)O)cc2)cc1,inactive

# System: not listed separately
# Experiment: Caspase-3/7 induction in HepG2 cells by small molecules, qHTS assay (AID 1346978); further: nearly all actives have a fitted effect of over 15% in size
# Conditions: HepG2 caspase-3/7 activation, Caspase-Glo luminescence, 17 h; series mostly up to 92.4 µM
# Outline: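 Caspase-3/7 induction was measured by Caspase-Glo 3/7 luminescence (30 min, room temperature) after a 17 hr compound exposure of wild-type HepG2 cells seeded at 2,000 per well and pre-incubated 5 hr.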
row,Structure (SMILES),Potency
1,C(=C\c1ccccc1)/c1ccccc1,inactive
2,CC(CCC(=O)O)C(=O)O (configuration not stated),inactive
3,CCOC(C)=O,inactive
4,CCCCC(CC)CN (configuration not stated),inactive
5,CCCCCCCCN,inactive
6,CC(O)c1ccccc1 (configuration not stated),inactive
7,O=C(Cn1ccnc1[N+](=O)[O-])NCCO,inactive
8,Cc1ccccc1S,inactive
9,CC1(C)O[C@@H]2C[C@H]3[C@@H]4C[C@H](F)C5=CC(=O)C=C[C@]5(C)[C@H]4[C@@H](O)C[C@]3(C)[C@]2(C(=O)CO)O1,inactive
10,CCC1NC(=O)c2cc(S(N)(=O)=O)c(Cl)cc2N1 (configuration not stated),inactive
11,CCCCCCCCCCC(=O)O,inactive
12,CCC(C)(C)OC,inactive
13,C1COC1,inactive
14,COc1ccccc1N1CCN(CCCCNC(=O)c2ccc(-c3ccc(C(C)=O)cc3)cc2)CC1,inactive
15,O=C1c2ccccc2C(=O)c2c(O)c(O)cc(O)c21,inactive
16,O=C(O)C[C@H](NC(=O)OCc1ccccc1)C(=O)O,inactive
17,CC(=O)Oc1ccc([N+](=O)[O-])cc1CCl,inactive

row,Structure (SMILES),Potency
1,CCCCCC#CC(=O)OC,inactive
2,CC(C)C(O)(c1ccc(OC(F)(F)F)cc1)c1cncnc1 (configuration not stated),inactive
3,O=c1[nH]ncc2ccccc12,inactive
4,C=Cc1ccc(S(=O)(=O)O)cc1,inactive
5,Cc1cc(C)c(N)cc1C,inactive
6,CC1CC(OC(=O)C(O)c2ccccc2)CC(C)(C)N1C (configuration not stated),inactive
7,CC(C)=CCC1C(=O)N(c2ccccc2)N(c2ccccc2)C1=O,inactive
8,CCOC(=O)OC(C)OC(=O)[C@@H]1N2C(=O)[C@@H](NC(=O)[C@H](N)c3ccccc3)[C@H]2SC1(C)C (some centres not stated),inactive
9,OCCOCC#CCOCCO,inactive
10,c1csc(SSc2cccs2)c1,inactive
11,C=C(C)C(=O)OCCCCCCCCCCCCC,inactive
12,Cc1cc(C)cc(N)c1,inactive
13,NC(=O)c1ccncc1,inactive
14,CCOC(=O)/C=C/C(=O)OCC,inactive
15,O=C(O)c1ccc(OCCCOc2ccc(C(=O)O)cc2)cc1,inactive
16,CC(=O)N/N=C/c1ccc([N+](=O)[O-])o1,inactive
